# Tests used:
# [1] = biological target: Tumor necrosis factor receptor superfamily member 10B (Homo sapiens) (UniProt O14763); assay: viability loss of caspase-8 NB7 cells with TRAIL – with/without TRAIL, luminescence panel, confirmation (AID 651596); conditions: NB7 neuroblastoma + caspase-8, TRAIL sensitization, NB7 Caspase-8, with TRAIL, mean of runs, at 10 µM, stronger effect = higher value
# [2] = as above; conditions: NB7 neuroblastoma + caspase-8, without TRAIL, NB7 Caspase-8, without TRAIL, mean of runs, at 10 µM
# Chain of Tumor necrosis factor receptor superfamily member 10B (Homo sapiens) (O14763 whole entry, looked up): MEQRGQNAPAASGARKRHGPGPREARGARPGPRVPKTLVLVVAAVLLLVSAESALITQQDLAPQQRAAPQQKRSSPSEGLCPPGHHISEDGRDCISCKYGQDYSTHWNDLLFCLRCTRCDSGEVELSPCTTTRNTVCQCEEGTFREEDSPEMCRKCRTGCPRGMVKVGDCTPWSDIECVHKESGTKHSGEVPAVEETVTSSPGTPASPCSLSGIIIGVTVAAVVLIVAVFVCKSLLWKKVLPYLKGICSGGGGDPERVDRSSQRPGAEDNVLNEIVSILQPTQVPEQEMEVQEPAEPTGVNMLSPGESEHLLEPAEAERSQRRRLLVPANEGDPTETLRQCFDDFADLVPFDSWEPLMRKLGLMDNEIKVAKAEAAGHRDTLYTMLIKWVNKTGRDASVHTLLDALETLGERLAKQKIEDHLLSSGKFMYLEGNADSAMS
SMILES,activity [1],activity [2]
S=c1nc[nH]c2nc[nH]c12,64.5%,69%
O=C(Nc1ccc(NC(=O)C2CC2)cc1)c1ccco1,44%,39.1%
CC(C)CC(=O)Nc1ccc(-c2cn3ccsc3n2)cc1,85.2%,88.2%
Fc1ccc(-c2nc3n(n2)Cc2ccccc2-3)cc1,54%,55.6%
O=[N+]([O-])c1c(Nc2cccc(O)c2)cc(Cl)c2nonc12,97%,99.5%
CCN1CCCC1CNC(=O)c1ccc2c(c1)NC(=O)/C(=C\c1ccc(C)cc1)S2 (configuration not stated),89.7%,98.9%
Cc1ccc(C(=O)Nc2ncc(Cc3ccccc3)s2)o1,72.1%,75%
COc1cc(OC)cc(C(=O)Nc2ccc3c(c2)OCCO3)c1,47.1%,43.8%
COc1cc2nc(N3CCNCC3)nc(N)c2cc1OC,27.5%,0.125%
C=C(C)[C@@H]1C2=CC(C(=O)OC)=C(C[C@H](C(=C)C)[C@H]3O[C@H]3C3=C[C@H]1OC3=O)O2,72.2%,96%
Oc1ccc(-c2cn3ccccc3n2)cc1,45.3%,45.5%
COc1ccc(C(=O)NC(=O)Nc2cc(C)ccn2)cc1,95.3%,95.4%
Cc1nc(N)nc(N)c1/C=C/C(C)(C)c1ccc(Cl)cc1,54.5%,61.7%
Cc1ccccc1CS(=O)(=O)c1ncc(Cl)c(C(=O)Nc2ccc(F)cc2)n1,22.5%,24.9%
c1ccc2nc(-c3ccc(N4CCOCC4)cc3)ccc2c1,72.2%,69%
O=C(Nc1nnc(-c2ccccc2)o1)NC1CCCCC1,34.9%,55.4%
CCOc1ccc(/C=C/C(=O)c2c(O)cc(C)oc2=O)cc1,74.8%,77.8%
COc1ccc(/C=C/C(=O)c2ccc([N+](=O)[O-])o2)cc1,35.2%,80.8%
CCOc1ccc(NC(=O)Nc2cccnc2)cc1,55.2%,40.9%
O=C(OCn1ncc(Cl)c(Cl)c1=O)c1ccc(C(F)(F)F)cc1,95.2%,94%
COc1ccc(N=C2S/C(=C\c3ccc(Cl)c([N+](=O)[O-])c3)C(=O)N2CCN(C)C)cc1,65%,90.2%

# Source: PubChem BioAssay
